Source: ChEMBL document CHEMBL3988442, “University of Dundee, Small-Polar-MMV Screening Library” (2021)
For some assays here: Potency and affinity values are given separately.

Legend:
Design in all cases: scale not given: direction of the effect not stated beside the values
[1] = target: Protein translocase subunit SecA (Escherichia coli (strain K12)) (UniProt P10408); assay: Assay to Identify E. coli SecA ATPase Inhibitors; assay type: functional; details: 30 µM
[2] = target: T1, Ubiquitin-activating enzyme e1, putative (Leishmania donovani (strain BPK282A1)) (UniProt E9BSI1); assay: Leishmania donovani Ubiquitin Activating Enzyme (LdE1); assay type: functional; details: 30 µM
T1 sequence (whole entry): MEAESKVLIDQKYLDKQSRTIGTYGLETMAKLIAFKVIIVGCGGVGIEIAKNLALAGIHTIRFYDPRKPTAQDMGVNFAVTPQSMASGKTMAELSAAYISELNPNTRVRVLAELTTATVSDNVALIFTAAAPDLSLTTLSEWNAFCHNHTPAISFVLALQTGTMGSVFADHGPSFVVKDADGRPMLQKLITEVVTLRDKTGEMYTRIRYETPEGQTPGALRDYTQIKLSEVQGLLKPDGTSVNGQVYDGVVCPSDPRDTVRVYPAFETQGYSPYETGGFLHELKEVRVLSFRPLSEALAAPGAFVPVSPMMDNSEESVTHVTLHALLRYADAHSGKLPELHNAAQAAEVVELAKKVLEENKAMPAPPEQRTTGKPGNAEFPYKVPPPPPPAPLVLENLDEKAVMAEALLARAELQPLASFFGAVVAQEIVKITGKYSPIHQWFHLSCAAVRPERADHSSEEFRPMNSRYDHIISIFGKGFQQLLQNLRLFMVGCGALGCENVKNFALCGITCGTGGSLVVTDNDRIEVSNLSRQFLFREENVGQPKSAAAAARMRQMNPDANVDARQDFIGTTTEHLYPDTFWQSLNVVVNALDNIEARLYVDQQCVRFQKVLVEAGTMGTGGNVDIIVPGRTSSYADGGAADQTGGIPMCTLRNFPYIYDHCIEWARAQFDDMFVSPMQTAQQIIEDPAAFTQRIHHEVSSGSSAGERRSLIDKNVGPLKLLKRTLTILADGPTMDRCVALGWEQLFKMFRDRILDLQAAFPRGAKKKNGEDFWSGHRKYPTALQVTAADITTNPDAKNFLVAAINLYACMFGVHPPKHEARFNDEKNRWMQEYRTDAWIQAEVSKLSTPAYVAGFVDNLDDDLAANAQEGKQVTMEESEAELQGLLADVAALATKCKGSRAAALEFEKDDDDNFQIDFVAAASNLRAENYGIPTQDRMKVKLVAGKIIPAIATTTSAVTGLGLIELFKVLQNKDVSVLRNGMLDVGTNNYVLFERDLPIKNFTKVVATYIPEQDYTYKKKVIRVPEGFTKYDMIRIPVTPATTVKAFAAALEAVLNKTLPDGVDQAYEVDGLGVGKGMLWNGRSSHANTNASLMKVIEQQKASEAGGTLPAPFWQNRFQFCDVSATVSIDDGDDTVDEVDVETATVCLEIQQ

[3] = target: AMP-activated protein kinase, AMPK (Homo sapiens) (UniProt P54646+O43741+P54619+Q9UGJ0+Q9Y478+Q13131+Q9UGI9); assay: AMP-dependent Kinase enzyme assay. An in vitro enzyme assay that detects ADP turnover that is directly proportional to AMPK activity. This uses naive AMPK that is activated during the assay with MK-8722; assay type: functional; details: 30 µM
[4] = target: Sialic acid-binding Ig-like lectin 9 (Homo sapiens) (UniProt Q9Y336); assay: Hs-Siglec9 ALPHAscreen SOP 20170721; details: 10 µM
Sequence of Sialic acid-binding Ig-like lectin 9 (Homo sapiens) (Q9Y336 whole entry): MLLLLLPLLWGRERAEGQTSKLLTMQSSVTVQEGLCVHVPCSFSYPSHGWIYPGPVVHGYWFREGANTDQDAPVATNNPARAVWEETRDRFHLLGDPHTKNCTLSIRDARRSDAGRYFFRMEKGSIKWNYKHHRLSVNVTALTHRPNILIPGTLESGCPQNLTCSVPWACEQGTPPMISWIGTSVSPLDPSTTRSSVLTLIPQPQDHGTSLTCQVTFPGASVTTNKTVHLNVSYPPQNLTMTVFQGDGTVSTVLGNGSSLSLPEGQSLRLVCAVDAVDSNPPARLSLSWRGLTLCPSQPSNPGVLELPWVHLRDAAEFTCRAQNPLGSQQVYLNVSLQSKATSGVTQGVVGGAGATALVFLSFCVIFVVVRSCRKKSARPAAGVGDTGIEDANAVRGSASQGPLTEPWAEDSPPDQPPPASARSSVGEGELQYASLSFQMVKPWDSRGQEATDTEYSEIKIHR

Trypanosoma cruzi = assay: Trypanosoma cruzi phosphomannomutase and mannose-1-phosphate guanylyltransferase assay; assay type: functional; details: 10 µM
[5] = target: T2, Arginase-2, mitochondrial (Homo sapiens) (UniProt P78540); assay: in vitro enzyme assay to detect the production of urea directly proportional to the activity of Arginase II; assay type: functional; details: 33.3 µM; also: in the data most compounds retested in dose-response had high values
T2 sequence (whole entry): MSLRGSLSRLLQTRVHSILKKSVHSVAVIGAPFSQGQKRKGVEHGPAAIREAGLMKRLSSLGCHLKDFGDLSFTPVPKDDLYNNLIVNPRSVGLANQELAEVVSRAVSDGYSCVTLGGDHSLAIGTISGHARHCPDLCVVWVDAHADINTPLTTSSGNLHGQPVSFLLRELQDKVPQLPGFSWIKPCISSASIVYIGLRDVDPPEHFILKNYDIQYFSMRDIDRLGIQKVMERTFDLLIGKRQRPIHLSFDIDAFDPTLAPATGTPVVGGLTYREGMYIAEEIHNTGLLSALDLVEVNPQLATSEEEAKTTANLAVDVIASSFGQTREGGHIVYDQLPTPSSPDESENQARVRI

[6] = target: T3, Proteasome subunit beta (Trypanosoma cruzi) (UniProt O96673); assay: Trypanosoma cruzi proteasome chymotrypsin-like activity (TcProtChymo) assay.; also: in the data most compounds retested in dose-response had high values; assay type: functional; details: 9.37 µM
T3 sequence (whole entry): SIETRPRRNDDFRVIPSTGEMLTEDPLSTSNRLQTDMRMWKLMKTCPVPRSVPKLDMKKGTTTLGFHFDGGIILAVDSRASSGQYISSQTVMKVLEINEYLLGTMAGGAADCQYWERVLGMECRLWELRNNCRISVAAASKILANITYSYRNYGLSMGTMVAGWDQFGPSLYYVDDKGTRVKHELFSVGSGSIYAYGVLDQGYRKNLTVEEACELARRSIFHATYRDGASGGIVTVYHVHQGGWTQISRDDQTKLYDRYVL

Homo sapiens = organism: Homo sapiens; assay: To identify inhibition of the IFN signalling (Jak-Stat) pathway via expression of an eGFP reporter gene under the control of an IFN-stimulated response element (ISRE) containing MxA promoter.; assay type: functional; details: 30 µM
[7] = target: T4, Tyrosyl-tRNA synthetase, putative (Trypanosoma cruzi (strain CL Brener)) (UniProt Q4DSP6); assay: Trypanosoma cruzi tyrosyl tRNA synthetase (TcYRS) _High Tyrosine SOP; assay type: functional; details: 30 µM; also: in the data most compounds retested in dose-response had high values
T4 sequence (whole entry): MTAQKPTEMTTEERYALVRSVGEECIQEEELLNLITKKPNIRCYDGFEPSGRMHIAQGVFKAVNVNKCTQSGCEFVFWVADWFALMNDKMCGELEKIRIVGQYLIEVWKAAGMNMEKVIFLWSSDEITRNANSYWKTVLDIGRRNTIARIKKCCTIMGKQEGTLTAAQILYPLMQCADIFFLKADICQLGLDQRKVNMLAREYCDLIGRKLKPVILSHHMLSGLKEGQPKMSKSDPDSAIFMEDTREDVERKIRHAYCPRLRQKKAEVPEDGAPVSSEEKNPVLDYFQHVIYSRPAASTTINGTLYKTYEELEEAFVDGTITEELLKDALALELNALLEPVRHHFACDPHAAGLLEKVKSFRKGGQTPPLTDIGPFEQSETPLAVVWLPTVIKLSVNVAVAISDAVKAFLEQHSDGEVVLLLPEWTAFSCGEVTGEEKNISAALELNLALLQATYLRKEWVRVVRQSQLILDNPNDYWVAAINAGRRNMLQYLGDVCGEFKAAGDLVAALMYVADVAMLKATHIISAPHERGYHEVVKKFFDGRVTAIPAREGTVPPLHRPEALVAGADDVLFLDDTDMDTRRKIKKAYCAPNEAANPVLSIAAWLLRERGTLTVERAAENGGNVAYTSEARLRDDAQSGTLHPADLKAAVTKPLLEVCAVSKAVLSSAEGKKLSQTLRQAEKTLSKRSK

[8] = target: T4, Tyrosyl-tRNA synthetase, putative (Trypanosoma cruzi (strain CL Brener)); assay: Trypanosoma cruzi tyrosyl tRNA synthetase (TcYRS) SOP; assay type: functional; details: 30 µM
[9] = target: Chromo domain-containing protein 1 (Saccharomyces cerevisiae (strain ATCC 204508 / S288c) (Baker's yeast)) (UniProt P32657); assay: ScCHD-1 Enzyme Inhibition Assay; assay type: functional; details: 30 µM; also: in the data most compounds retested in dose-response had high values
Sequence of Chromo domain-containing protein 1 (Saccharomyces cerevisiae (strain ATCC 204508 / S288c) (Baker's yeast)) (P32657 whole entry, the tested form may be a part): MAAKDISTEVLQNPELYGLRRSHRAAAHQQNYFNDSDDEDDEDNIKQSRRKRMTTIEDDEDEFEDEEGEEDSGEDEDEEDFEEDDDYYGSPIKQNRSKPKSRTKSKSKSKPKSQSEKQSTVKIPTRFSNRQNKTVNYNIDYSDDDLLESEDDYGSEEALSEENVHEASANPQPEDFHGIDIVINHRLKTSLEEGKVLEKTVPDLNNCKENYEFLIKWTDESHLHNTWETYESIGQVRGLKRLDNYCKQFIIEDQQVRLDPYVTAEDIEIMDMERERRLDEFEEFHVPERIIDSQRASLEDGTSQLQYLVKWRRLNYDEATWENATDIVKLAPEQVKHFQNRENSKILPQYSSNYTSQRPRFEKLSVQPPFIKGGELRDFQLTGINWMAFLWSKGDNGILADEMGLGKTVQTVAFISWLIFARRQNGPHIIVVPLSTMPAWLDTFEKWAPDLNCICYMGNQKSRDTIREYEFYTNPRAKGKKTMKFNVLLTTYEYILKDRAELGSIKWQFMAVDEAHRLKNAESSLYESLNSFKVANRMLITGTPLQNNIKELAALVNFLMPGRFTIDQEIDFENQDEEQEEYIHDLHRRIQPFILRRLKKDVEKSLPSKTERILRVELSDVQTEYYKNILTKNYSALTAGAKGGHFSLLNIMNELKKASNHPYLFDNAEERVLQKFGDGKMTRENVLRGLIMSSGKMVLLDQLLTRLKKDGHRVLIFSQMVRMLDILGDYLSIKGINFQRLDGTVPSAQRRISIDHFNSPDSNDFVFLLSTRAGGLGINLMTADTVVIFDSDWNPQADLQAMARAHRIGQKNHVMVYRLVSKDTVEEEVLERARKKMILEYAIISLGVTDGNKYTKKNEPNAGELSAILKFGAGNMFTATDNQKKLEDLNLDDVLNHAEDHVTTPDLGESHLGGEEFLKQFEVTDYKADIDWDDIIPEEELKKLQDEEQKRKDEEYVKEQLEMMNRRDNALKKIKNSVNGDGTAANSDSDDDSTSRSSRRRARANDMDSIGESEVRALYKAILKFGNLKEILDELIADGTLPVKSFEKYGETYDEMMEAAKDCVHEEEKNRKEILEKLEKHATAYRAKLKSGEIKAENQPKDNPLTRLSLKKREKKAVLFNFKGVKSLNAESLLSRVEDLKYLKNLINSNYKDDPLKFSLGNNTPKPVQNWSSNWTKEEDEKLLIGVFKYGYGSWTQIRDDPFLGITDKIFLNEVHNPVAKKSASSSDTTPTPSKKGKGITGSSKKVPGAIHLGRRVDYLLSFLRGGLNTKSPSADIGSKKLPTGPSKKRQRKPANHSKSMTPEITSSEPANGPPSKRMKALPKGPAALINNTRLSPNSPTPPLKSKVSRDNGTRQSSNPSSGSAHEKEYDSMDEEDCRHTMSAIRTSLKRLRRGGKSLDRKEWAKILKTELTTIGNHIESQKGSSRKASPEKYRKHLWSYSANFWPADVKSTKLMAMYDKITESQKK

Sequence of Protein translocase subunit SecA (Escherichia coli (strain K12)) (P10408 whole entry): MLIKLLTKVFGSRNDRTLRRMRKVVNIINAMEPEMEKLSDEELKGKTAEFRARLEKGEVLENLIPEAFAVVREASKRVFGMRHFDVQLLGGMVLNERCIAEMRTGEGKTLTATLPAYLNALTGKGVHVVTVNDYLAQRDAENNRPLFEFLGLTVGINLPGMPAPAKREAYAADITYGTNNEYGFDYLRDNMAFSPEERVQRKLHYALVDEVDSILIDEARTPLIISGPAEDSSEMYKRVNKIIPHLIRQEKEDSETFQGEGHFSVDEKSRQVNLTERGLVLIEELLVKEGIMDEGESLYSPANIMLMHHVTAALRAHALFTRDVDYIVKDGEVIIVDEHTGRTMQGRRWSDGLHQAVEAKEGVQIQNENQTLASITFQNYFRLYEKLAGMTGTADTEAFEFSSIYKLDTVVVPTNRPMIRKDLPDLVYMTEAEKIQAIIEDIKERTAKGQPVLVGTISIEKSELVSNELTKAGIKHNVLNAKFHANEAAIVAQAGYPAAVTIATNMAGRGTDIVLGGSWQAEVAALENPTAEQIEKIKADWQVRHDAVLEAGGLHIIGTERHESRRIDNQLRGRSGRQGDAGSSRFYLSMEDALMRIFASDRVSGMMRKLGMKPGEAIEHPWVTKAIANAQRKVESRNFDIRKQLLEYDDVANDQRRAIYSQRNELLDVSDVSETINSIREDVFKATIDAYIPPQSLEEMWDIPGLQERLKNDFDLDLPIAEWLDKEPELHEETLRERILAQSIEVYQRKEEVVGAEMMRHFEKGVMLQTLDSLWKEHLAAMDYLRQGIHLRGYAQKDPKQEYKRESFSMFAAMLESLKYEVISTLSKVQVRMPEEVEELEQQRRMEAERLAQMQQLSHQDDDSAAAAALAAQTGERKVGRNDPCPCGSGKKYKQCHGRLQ

| Compound | Percent Effect [1] | Percent Effect [2] | Percent Effect [3] | Percent Effect [4] | Percent Effect (Trypanosoma cruzi) | Percent Effect [5] | Percent Effect [6] | Percent Effect (Homo sapiens) | Percent Effect [7] | Percent Effect [8] | Percent Effect [9] |
| --- | --- | --- | --- | --- | --- | --- | --- | --- | --- | --- | --- |
| CC(=O)N1CCC(c2ccnc(Nc3cnccn3)n2)C1 (configuration not stated) | -0.594% | 13.3% | 12.9% | 1.15% | -4.72% | -4.43% | 5.73% | 5.13% | 4.25% | 16.7% | -5.82% |
| Cc1ncsc1CN1C[C@H](C(=O)N2CCCO2)[C@@H]2CCO[C@@H]2C1 | -2.57% | -8.22% | -4.3% | 10.2% | 7.74% | -7.58% | 16.5% | -2.42% | 5.21% | 3.7% | -1.86% |
| Cc1nc(C)n(CC2CN(c3ncnc4[nH]ccc34)CCO2)n1 (configuration not stated) | -2.48% | 11.4% | 24% | -0.101% | -3.38% | -2.37% | 6% | 28.6% | 2.08% | 12.7% | -20.9% |
| CC(CN1CCOCC1)NCc1nncn1C1CCCCC1 (configuration not stated) | -2.55% | 1.39% | -4.5% | -12% | -5.54% | 3.09% | 9.65% | -2.46% | 6.32% | 5.13% | -1.99% |
| CN1CCOC(CN(C(=O)Cc2ccccc2F)c2nccs2)C1 (configuration not stated) | -1.47% | 0% | -3.71% | 11.3% | 8.82% | -2.03% | -0.539% | 1.86% | 1.98% | 6.1% | 5.97% |
| O=C(NCC1CCOCC1)[C@@H]1C[C@@H]2CCN(Cc3ccco3)C[C@H]2O1 | -0.876% | 5.33% | -1.12% | 6.61% | -5.02% | -54.7% | 10.1% | -10.2% | 2.08% | 7.5% | -6.48% |
| O=C(c1ccc2c(c1)OCO2)N1CCC[C@]2(C[C@H](OCC3CC3)CO2)C1 | -3.85% | 13.3% | 10.8% | -11.4% | 0.197% | 2.56% | 5.37% | 6.01% | 8.51% | 14.1% | -8.25% |
| CC(C)(C)OC(=O)N1CCCc2ccc(NCc3ncc[nH]3)cc21 | -8.07% | 2.6% | 1.02% | 4.72% | -4.03% | -11% | 4.66% | 7.74% | 1.07% | -3.7% | -0.00165% |
| CC(C)NC(=O)c1sccc1N(C)S(=O)(=O)c1ccc(Cl)cc1 | 2.02% | 7.89% | 10.6% | -13% | -7.5% | 11.8% | 13.1% | 22.6% | -2.13% | 0% | -5.6% |
| Cc1cc(CN(Cc2cccs2)CC2CCCO2)no1 (configuration not stated) | -4.05% | 1.27% | 10.8% | 3.07% | -1.33% | 4.95% | 6% | 6.19% | -5.21% | 0% | 16.7% |
| Cc1nn(C)cc1C(=O)N1C[C@H]2CC[C@@H]1CN(S(=O)(=O)N(C)C)C2 | -0.765% | 5.33% | -1.08% | 4.66% | -8.08% | 2.6% | 20.2% | 13.3% | 0.546% | 1.24% | -6.02% |
| O=C1CCSCC(C(=O)N2CCCC2)N1 (configuration not stated) | -1.89% | 0% | 2.29% | -5.9% | -3.33% | -1.36% | 3.37% | -3.33% | 1.07% | 5% | -1.55% |
| Cc1cnn(CC2CN(CCc3ccncc3)CCO2)c1 (configuration not stated) | -4.16% | 5.48% | 0.214% | -1.34% | -0.783% | 3.18% | 4.08% | -14.5% | 3.23% | 5% | -0.563% |
| c1cncc(COCc2nnc3n2CCN(Cc2ccsc2)C3)c1 | -1.63% | 13% | 2.4% | 6.44% | -2.26% | -23.4% | 19.6% | 25% | 3.23% | 8.64% | -2.81% |
| Cc1ccc([C@]2(O)CC[C@H]3CN(Cc4cccc(Cl)c4Cl)C[C@H]32)nc1 | -2.93% | 12.2% | 12.6% | -9.17% | 1.98% | -0.232% | 17.8% | 51.4% | 9.68% | 16.9% | -15.7% |
| CC(C)Oc1ccc(CNC(=O)CC(F)(F)F)cc1F | -5.61% | 10.5% | -1.12% | 6.95% | -2.52% | 1.08% | 1.78% | -11.2% | 4.43% | 11.1% | -4.45% |
| COCCN1CCN(C(C)C(=O)Nc2ccnn2C(C)C)CC1 (configuration not stated) | -4.97% | 2.7% | 2.76% | 0.97% | -1.95% | 0.417% | 7.35% | -1.59% | 4.95% | 1.22% | -1.09% |
| CN1CCN(C(=O)CC2CCN(CCc3ccccn3)CC2)CC1 | -2.81% | 5.2% | 3.53% | 5.15% | 5.58% | 4.84% | 3.48% | 9.07% | 6.67% | 18.8% | -17.3% |
| O=C(NCC1CC1)[C@H]1C[C@@H]2CN(S(=O)(=O)Cc3ccccc3)C[C@H]1O2 | -3.04% | 10.7% | 12.2% | -8.26% | -6.5% | 2.56% | 9.25% | 12.3% | 0% | 1.28% | -3.45% |
| Cc1ncc(CN2Cc3ccccc3O[C@]3(CC[C@H](CO)CC3)C2)cn1 | -1.38% | 6.76% | 8.93% | 6.44% | -2.57% | 0.696% | 0.78% | 8.08% | 3.23% | 9.09% | -4.96% |
| N#Cc1cccc(SCCS(N)(=O)=O)c1 | -3.48% | 1.39% | -2.94% | 14.2% | 5.15% | -9.27% | 15.3% | 7.55% | 0% | 5.13% | -3.3% |
| Cn1ncc2c1CCCC2NCc1cc(Br)cs1 (configuration not stated) | -0.998% | 13% | 0.777% | -1.41% | 3.82% | 2.74% | 21.4% | 5.32% | 7.62% | 11.8% | -8.68% |
